Measured values published in PubChem BioAssay AID1845225 (National Center for Advancing Translational Sciences (NCATS), 2023).
Results filed as inconclusive are left out. Calls of active or inactive are those of the source. Calls come from the whole dose curve; as a rule, active = well fitted curve in the direction sought with a large enough effect; inconclusive = small, poorly fitted or top-dose-only effect, or effect the other way, or another doubt; inactive = no such curve, though single readings can be large or run the other way.

assay: Confirmatory redox qHTS assay for identification of artifact compounds.;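 note: 0% = DMSO and 100% = DA3003 at 10 µM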; conditions: Amplex Red/HRP redox cycling with DTT, fluorescence; series mostly up to 39 µM; redox activity vs DA3003: at the top concentration
In short: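 Amplex Red (25 uM final) and HRP (250 mU/mL final) in HBSS, compound 15 min, then 250 uM DTT final 30 min, room temperature, dark; fluorescence 525/598 nm, normalized to DMSO and 10 uM DA3003, Hill fitted.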

Redox activity vs DA3003, inactive:
Cc1ccc2c(c1)cc(C(=O)NCc1ccc(F)cc1)n2C -0.369%
COc1cc2c(NC3CCN(C(C)C)CC3)nc(N3CCCN(C)CC3)nc2cc1OCCOCCN(C)C 12.3%
Cc1ccc(C)c(NC(=O)CC2NCCNC2=O)c1 (stereo not given) -0.0323%
CCOc1ccc(OCC)c(NS(=O)(=O)c2c(C)[nH]c(=O)[nH]c2=O)c1 -0.81%
CCOc1ccc(Cn2c(=O)sc3ccccc32)cc1 -0.737%
CC(C)C[C@H](N)C(=O)N[C@H](C(=O)N[C@H](C(=O)N[C@@H](Cc1ccc(O)cc1)C(=O)N1CCC[C@H]1C(=O)N[C@@H](Cc1c[nH]c2ccccc12)C(=O)N[C@H](C(=O)N[C@@H](CCC(N)=O)C(=O)N[C@@H](CCCN=C(N)N)C(=O)O)[C@@H](C)O)C(C)C)C(C)C -0.687% [at 4.35 µM]
CC(=O)N1CCC(C(=O)Nc2nnc(C(C)C)s2)CC1 -0.394%
COc1ccc(C(=O)Nc2nc3c(s2)CCCC3)cc1Cl 0.945%
Cc1ccc(NS(=O)(=O)c2ccc3c(c2)CCN(C(=O)C(F)(F)F)C3)cc1C 0.556%
Cc1ccccc1NC(=O)Cn1c(=O)n(CCc2ccccc2)c(=O)c2sc3ccccc3c21 0.765%
COc1cc2nc(N3CCCCC3)nc(NC3CCN(Cc4ccccc4)CC3)c2cc1OC 16.6%
CC(=NCc1ccccc1)c1ccccc1O 15.3%
COC(=O)c1c(SC)nc2ccccc2c1OCc1ccc(Br)cc1 -2.29%
COC(=O)c1ccccc1NC(=O)[C@H]1O[C@@H]2OC(C)(C)O[C@@H]2[C@H]2OC(C)(C)O[C@H]21 5.32%
COc1cc2nc(N3CCCCC3)nc(NC(C)C)c2cc1OC 7.85%
COc1cc2c(NC3CCN(C(C)C)CC3)nc(C3CCCCC3)nc2cc1OCCOCCN(C)C 6.31%
O=C(NCCc1csc(-c2cccc(F)c2)n1)C(=O)Nc1cc(F)ccc1F -1.07%
COc1cccc(-c2nc(SCC(=O)Nc3ccc4c(c3)OCO4)c(-c3ccccc3)[nH]2)c1 -2.58%
Cc1ccc(Cl)cc1N1C(=O)N(Cc2ccc(C#N)cc2)c2ccccc2S1(=O)=O -1.31%
COc1cc2c(NC3CCN(C)CC3)nc(N3CCN(C)CC3)nc2cc1OCCOCCN(C)C 10.7%
COc1ccc(Cn2c(SCc3ccc(C(=O)NC4CCCCC4)cc3)nc3ccncc32)cc1 0.423%
COc1ccc(-c2nc(CS(=O)CC(=O)NCCc3ccccc3)c(C)o2)cc1OC (stereo not given) 4.2%
CC[C@H](C)CCCCC(=O)N[C@@H](CCN)C(=O)N[C@H](C(=O)N[C@@H](CCN)C(=O)N[C@H]1CCNC(=O)[C@@H]([C@H](C)O)NC(=O)[C@H](CCN)NC(=O)[C@H](CCN)NC(=O)[C@H](CC(C)C)NC(=O)[C@@H](CC(C)C)NC(=O)[C@H](CCN)NC1=O)[C@@H](C)O -1.18% [at 13.1 µM]
CC(C)=CCC/C(C)=C/C=O 7.02% [at 78.4 µM]
CC1CCCCN1CCCNC(=O)Cn1ncc2c3ccccc3n(Cc3ccccc3)c2c1=O (stereo not given) 7.73%
CN1C(C(=O)Nc2ccc(F)cc2F)=CC(c2cccs2)=NS1(=O)=O 0.262%
CN(C)CCNC(=O)CN1C(=O)CCn2nc(-c3cn(C)c4ccccc34)cc21 2.61%
COc1ccc(NC(=O)C(Cc2ccccc2)n2cccc2)c(OC)c1 (stereo not given) -0.936%
O=C(Nc1ccc(Cl)cc1)N1CCC(c2ccccc2)C1 (stereo not given) -0.731%
Cc1ccc(-c2nc3scc(CCNS(=O)(=O)c4ccc(F)c(C)c4)n3n2)cc1 1.44%
COc1ccc(NC(=O)N2CCc3c(sc4c3CCCC4)C2c2ccccc2OC)cc1 (stereo not given) 0.514%
CCOC(=O)c1ccccc1NC(=O)Cn1c(=O)n(-c2cccc(C)c2)c(=O)c2c1c1cc(C)ccc1n2C 0.665%
Cc1oc(-c2ccccc2)nc1CNC(=O)Nc1ccccc1 -0.859%
CC(C)Oc1ccc(C(=O)N2CCC(c3nc4ccccc4s3)CC2)cc1 4.93%
CCCCCC(O)/C=C/C=C\CCCCCCCC(=O)O (stereo not given) -1.07% [at 0.303 µM]
COc1ccc(NC(=O)Nc2cccc(-c3noc(C)n3)c2)cc1 -0.638%
COc1ccc(-c2cc(=O)c3ccccc3o2)cc1 0.478%
O=C(Nc1ccc(C(F)(F)F)cc1)C1(c2cccs2)CCOCC1 1.08%
COc1ccc(N2CCN(Cc3cc(=O)oc4ccc(OC)cc34)CC2)cc1 3.17%
Cc1nc2ccc(S(=O)(=O)N(CC(=O)Nc3ccc(F)cc3F)Cc3ccccc3)cc2s1 5.1%
